The assay can be described thus: supercomplex reporter luminescence per Hoechst cell count – Hoechst nuclei count (AID 1645838).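 As to all read-outs here: control cybrid cells.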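 As to z-score: higher means more mitochondrial supercomplex formation.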 The settings on record: Cells, luminescence/Hoechst cell count ratio; for z-score: stronger effect = higher value; for cell count: measured here: cell number, Hoechst nuclei count.
Where [1] appears, read: library stock concentration (final well concentration not given) 80 uM.
Setting [2] is: library stock concentration (final well concentration not given) 400 uM.
Where [3] appears, read: library stock concentration (final well concentration not given) 2 mM.
The mark [4] stands for this setting: library stock concentration (final well concentration not given) 10 mM.
Setting [5] is: library stock concentration (final well concentration not given) 46 uM.
Where [6] appears, read: library stock concentration (final well concentration not given) 278 uM.
Setting [7] is: library stock concentration (final well concentration not given) 1.67 mM.

The whole screen tested about 2,000 compounds, of which about 100 (5%) were called active. This is one part of a sample in which actives are shown more often than they occur. Rule as the data show it: active = z-score above about 2; inactive = the rest.

For `Cc1nc2ccc(-n3ncc(C(=O)c4cc5ccccc5[nH]4)c3N)cc2[nH]1`, the z-score was -0.114 (inactive) under setting [1], -0.221 (inactive) under setting [2], -0.0631 (inactive) under setting [3] and 5.29 (active) under setting [4]. Further, the cell count is 5810 under setting [1], 5920 under setting [2], 5510 under setting [3] and 3410 under setting [4].

Consider `CCCCC[C@H](O)/C=C/[C@H]1[C@H](O)CC(=O)[C@@H]1C/C=C\CCCC(=O)OCC(O)CO` (stereo partly drawn), for which the z-score was 0.364 (inactive) and the cell count is 5190.

In the case of `CCCNC1CCc2nc(N)sc2C1` (stereo not drawn), the z-score reads like this: under setting [1], -0.399 (inactive); under setting [2], -0.375 (inactive); under setting [3], -0.412 (inactive); under setting [4], -0.168 (inactive). Also, the cell count under setting [1] came out at 6960, the cell count under setting [2] was determined as 6720, the cell count under setting [3] stood at 6830 and the cell count under setting [4] stood at 6380.

In the case of `CCOc1ccc(S(=O)(=O)N(CC(=O)N=Nc2c(O)[nH]c3ccccc23)c2ccccc2)cc1`, the outcome (library stock 10 mM) is “inactive; censored for cell count”. Also, the z-score by setting is: under setting [1], 0.0734 (inactive); under setting [2], 0.0751 (inactive); under setting [3], 0.419 (inactive). Moreover, the cell count turned out to be 5190 under setting [1], 5160 under setting [2] and 4350 under setting [3].

Turning to `CC/C=C\C/C=C\C/C=C\C/C=C\CCCCC(=O)OCC`, the z-score was -0.596 (inactive) and the cell count turned out to be 5380.

As to `Nc1nccc2c1ncn2C1C=C(CO)C(O)C1O` (stereo not drawn), the outcome (library stock 10 mM) is “inactive; censored for cell count”. The z-score is -0.246 (inactive) under setting [5], 0.747 (inactive) under setting [6] and 2.95 (active) under setting [7]. Besides, the cell count runs as follows: under setting [5], 5790; under setting [6], 4240; under setting [7], 1810.

On to `CCCCCCCCCCCC(=O)NC[C@]1(C)CCC[C@]2(C)c3ccc(C(C)C)cc3CC[C@@H]12`, for which the z-score is 0.0192 (inactive) and the cell count came out at 4880.

With `CCCCCCCCCCCCCCCC(=O)OC[C@@H](O)COP(=O)(O)O`, the z-score is 0.759 (inactive) and the cell count was 4710.

As to `CC(=O)O[C@@]12C[C@@H](C)[C@@]3(O)[C@@H](C=C(CO)C[C@]4(O)C(=O)C(C)=C[C@@H]34)[C@@H]1C2(C)C`, the z-score was 2.36 (active) and the cell count was 5140.

In the case of `CCCCC[C@H](O)/C=C/[C@H]1C=CC(=O)[C@@H]1CCCCCCC(=O)O`, the z-score was 0.664 (inactive) and the cell count came out at 4830.

Consider `Cc1nc(Nc2n[nH]c3c2CN(C(=O)NC(CN(C)C)c2ccccc2)C3(C)C)c2sccc2n1` (stereo not drawn), for which the outcome is, setting by setting: (library stock 1.67 mM) “inactive; censored for cell count”; (library stock 10 mM) “inactive; censored for cell count”. For the same compound, the z-score under setting [5] was 0.353 (inactive) and the z-score under setting [6] was 1.68 (inactive). Moreover, the cell count under setting [5] turned out to be 4470 and the cell count under setting [6] is 2250.

Regarding `Oc1ccc(Nc2nc(-c3ccc(Cl)cc3)cs2)cc1`, the z-score is -0.695 (inactive) and the cell count turned out to be 4930. Further, under setting [1], the z-score was 0.00338 (inactive) and the cell count is 5690. Also, under setting [2], the z-score is -0.177 (inactive) and the cell count was 5570. Besides, under setting [3], the z-score was -0.154 (inactive) and the cell count turned out to be 5530. Besides, under setting [4], the z-score is 1.99 (active) and the cell count was found to be 2610.

For the compound `Cc1cccc(Nc2nc(-c3ccncc3)cs2)c1`, the z-score is -0.555 (inactive) and the cell count is 5440.

Consider `COc1cccc(OC)c1-c1ccc(CC(NC(=O)c2c(Cl)cccc2Cl)C(=O)O)cc1` (stereo not drawn), for which the z-score is, setting by setting: under setting [5], -0.0712 (inactive); under setting [6], -0.126 (inactive); under setting [7], -0.192 (inactive); under setting [4], -0.205 (inactive). Besides, the cell count turned out to be 5760 under setting [5], 5740 under setting [6], 5820 under setting [7] and 5840 under setting [4].

Values taken from PubChem BioAssay AID1645838 (ICCB-Longwood Screening Facility, Harvard Medical School, 2021).
